# Bioassay records from PubChem BioAssay.
# This excerpt belongs to a sample that is enriched for hits.
# VCAM1 TNFa pot – TNF alpha stimulated VCAM1 expression potentiation | HUVEC TNFa-stimulated VCAM-1 immunofluorescence, high-content imaging; scaled per plate to unstimulated/TNFa-only wells | activation, % at 2 µM | 93,000 tested, 0.19% active;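 active = activation above the screen mean plus 3 SD, with well images confirming the hit on visual review, cut at about 28% in these data, passing the limit was not always enough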;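 note: signal is the number of cytoplasmic VCAM-1 stained grains per positive cell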
# VCAM1 pot conf – enhancers of VCAM1 induction in HUVEC – imaging, triplicate retest, confirmation; HUVEC TNFa-stimulated VCAM-1 immunofluorescence imaging; AID 1034; 230 tested, under 10 active; shares compounds with VCAM1 TNFa pot; activation, % at 2 µM;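 active = activation above 30% in triplicate retests at 2 µM, then confirmed by visual review of the well images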;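 note: scaled per plate between unstimulated and TNFa-stimulated DMSO control wells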
# Numbers without * were called inactive.
SMILES,VCAM1 TNFa pot,others
O=P(/C(=N/O)N1CCOCC1)(N1CCOCC1)N1CCOCC1,-1,
CC(=NCCN1CCCCC1)c1c(O)[nH]c(=O)[nH]c1=O,9,
Cc1sc2nc(COC(=O)Cc3ccccc3)[nH]c(=O)c2c1C,-3,
Cc1ccccc1-n1c(C)nc2sccc2c1=O,-8,
C=CCOC(=O)C1=C(C)OC(N)=C(C#N)C12C(=O)N(CN1CCOCC1)c1ccccc12 (stereo not given),-88,
CCNc1ccc(P(=S)(N(C)C)N(C)C)cc1,-21,
CCOc1cccc(OCC)c2c(C)[n+](CC3CCCO3)c(C)c1-2 (stereo not given),32*,VCAM1 pot conf=4
O=C(N/N=C1/CN2CCC1CC2)c1cccc(O)c1,3,
Cn1c(=O)cc(OCC(=O)N2CCN(Cc3ccc4c(c3)OCO4)CC2)c2ccccc21,-16,
CCCC12CN3CN(C1)CC(CCC)(C3)C2O (stereo not given),33*,VCAM1 pot conf=-20
